Reference: PubChem BioAssay (Tox21)
Records with an inconclusive call do not appear. Active and inactive are the calls of the source. Unless noted, calls come from the whole dose curve; as a rule, active = well fitted curve in the direction sought with a large enough effect in the repeat runs; inconclusive = weak or mixed curves; inactive = no such curve, though single readings can be large; an effect the other way counts as inactive or inconclusive.

Experiments:
[1] = molecular target: Luciferin 4-monooxygenase (Photinus pyralis) (UniProt P08659); test: qHTS assay to identify small molecule inhibitors of firefly luciferase (AID 1224835); note: nearly all actives have a fitted effect of over 25% in size; note: potency is the fitted concentration of half-maximal effect; for activity change, negative = inhibition: series mostly up to about 120 µM
Luciferin 4-monooxygenase (Photinus pyralis), sequence (P08659 whole entry, looked up): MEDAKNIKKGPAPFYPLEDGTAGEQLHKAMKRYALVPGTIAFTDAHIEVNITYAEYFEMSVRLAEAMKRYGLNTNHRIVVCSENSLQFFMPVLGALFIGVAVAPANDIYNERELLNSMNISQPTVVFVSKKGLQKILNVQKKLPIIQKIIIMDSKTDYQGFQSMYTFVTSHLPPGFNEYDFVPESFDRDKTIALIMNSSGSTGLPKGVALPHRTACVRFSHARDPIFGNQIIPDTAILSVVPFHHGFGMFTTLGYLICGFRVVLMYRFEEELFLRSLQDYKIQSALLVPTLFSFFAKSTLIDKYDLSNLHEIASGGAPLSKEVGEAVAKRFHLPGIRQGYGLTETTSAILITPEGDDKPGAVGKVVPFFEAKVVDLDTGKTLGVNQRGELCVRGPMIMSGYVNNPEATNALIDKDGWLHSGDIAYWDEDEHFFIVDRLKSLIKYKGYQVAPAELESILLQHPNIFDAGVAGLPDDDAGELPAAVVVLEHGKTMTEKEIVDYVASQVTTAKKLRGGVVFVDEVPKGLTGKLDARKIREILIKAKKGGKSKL
Outline: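 Biochemical qHTS: compounds run as interplate titrations against purified firefly enzyme, with D-luciferin and ATP each at its KM concentration. Light output recorded by CCD imaging.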

[2] = qHTS assay to identify small molecule agonists of the constitutive androstane receptor (CAR) signaling pathway - cell viability counter screen (AID 1224836); note: series mostly up to about 92 µM; nearly all actives have a fitted effect of over 45% in size
Outline: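 Multiplexed viability check: HepG2-CYP2B6-hCAR cells, 15-point compound dosing, 0.75 uM PK11195 final, 23 h at 37 C, CellTiter-Fluor fluorescence.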

[3] = qHTS assay to identify small molecule antagonists of the constitutive androstane receptor (CAR) signaling pathway - cell viability counter screen (AID 1224837); note: series mostly up to about 92 µM; nearly all actives have a fitted effect of over 45% in size
Outline: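 Using CellTiter-Fluor, viability is scored in HepG2 cells stably carrying hCAR and a 2.2kb CYP2B6 reporter after 23 hr compound exposure across 15 concentrations, with CITCO present at 50 nM.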

[4] = molecular target: Nuclear receptor subfamily 1 group I member 3 (Homo sapiens) (UniProt Q14994); test: qHTS assay to identify small molecule antagonists of the constitutive androstane receptor (CAR) signaling pathway (AID 1224838);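 note: HepG2 cells stably expressing hCAR with CYP2B6 luciferase reporter stimulated by CITCO; nearly all actives have a fitted effect of over 40% in size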
Nuclear receptor subfamily 1 group I member 3 (Homo sapiens), sequence (Q14994 whole entry, looked up): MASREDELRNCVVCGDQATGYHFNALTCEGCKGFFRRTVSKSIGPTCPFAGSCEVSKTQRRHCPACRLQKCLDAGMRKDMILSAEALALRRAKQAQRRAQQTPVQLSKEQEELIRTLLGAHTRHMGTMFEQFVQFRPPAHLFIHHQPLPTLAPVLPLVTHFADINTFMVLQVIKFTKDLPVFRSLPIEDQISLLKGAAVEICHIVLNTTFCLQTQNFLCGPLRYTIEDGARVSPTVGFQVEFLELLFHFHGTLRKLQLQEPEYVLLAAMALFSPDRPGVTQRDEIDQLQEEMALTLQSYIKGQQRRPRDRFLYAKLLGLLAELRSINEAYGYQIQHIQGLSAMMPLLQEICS
Outline: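 Reporter luminescence was quantified after 24 h exposure of hCAR/CYP2B6-2.2kb double-stable HepG2 cells to compounds at 15 concentrations in the presence of 50 nM CITCO final.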

[5] = molecular target: Nuclear receptor subfamily 1 group I member 3 (Homo sapiens) (UniProt Q14994); test: qHTS assay to identify small molecule agonists of the constitutive androstane receptor (CAR) signaling pathway (AID 1224839);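 note: HepG2 cells stably carrying human CAR and a CYP2B6 luciferase reporter; series mostly up to about 92 µM; nearly all actives have a fitted effect of over 15% in size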
Outline: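 Using human hepatoma HepG2 cells engineered with hCAR and a CYP2B6-2.2kb reporter, 15-concentration compound series were incubated 24 h alongside PK11195 at 0.75 uM final, with luminescence quantified afterwards.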

[6] = qHTS assay to identify small molecule antagonists of the estrogen related receptor signaling pathway with the pleiotropic PPARgamma coactivator (PGC) from Tox21 10K library - cell viability counter screen (AID 1224840; active = well fitted cell-killing curve with a large enough effect in the repeat runs, not every such curve was filed as active; note: nearly all actives have a fitted effect of over 40% in size)
Outline: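 Here the PGC/ERR cells serve as a cytotoxicity control: they are exposed to compounds for 17.5 hours at 37 C, and live-cell signal is quantified using CellTiter-Fluor fluorescence.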

[7] = molecular target: Thyrotropin receptor (Homo sapiens) (UniProt P16473); test: qHTS assay to identify small molecule agonists of the thyroid stimulating hormone receptor (TSHR) signaling pathway (AID 1224843; calls by dose curve; note: nearly all actives have a fitted effect of over 45% in size)
Thyrotropin receptor (Homo sapiens), sequence (P16473 whole entry, looked up): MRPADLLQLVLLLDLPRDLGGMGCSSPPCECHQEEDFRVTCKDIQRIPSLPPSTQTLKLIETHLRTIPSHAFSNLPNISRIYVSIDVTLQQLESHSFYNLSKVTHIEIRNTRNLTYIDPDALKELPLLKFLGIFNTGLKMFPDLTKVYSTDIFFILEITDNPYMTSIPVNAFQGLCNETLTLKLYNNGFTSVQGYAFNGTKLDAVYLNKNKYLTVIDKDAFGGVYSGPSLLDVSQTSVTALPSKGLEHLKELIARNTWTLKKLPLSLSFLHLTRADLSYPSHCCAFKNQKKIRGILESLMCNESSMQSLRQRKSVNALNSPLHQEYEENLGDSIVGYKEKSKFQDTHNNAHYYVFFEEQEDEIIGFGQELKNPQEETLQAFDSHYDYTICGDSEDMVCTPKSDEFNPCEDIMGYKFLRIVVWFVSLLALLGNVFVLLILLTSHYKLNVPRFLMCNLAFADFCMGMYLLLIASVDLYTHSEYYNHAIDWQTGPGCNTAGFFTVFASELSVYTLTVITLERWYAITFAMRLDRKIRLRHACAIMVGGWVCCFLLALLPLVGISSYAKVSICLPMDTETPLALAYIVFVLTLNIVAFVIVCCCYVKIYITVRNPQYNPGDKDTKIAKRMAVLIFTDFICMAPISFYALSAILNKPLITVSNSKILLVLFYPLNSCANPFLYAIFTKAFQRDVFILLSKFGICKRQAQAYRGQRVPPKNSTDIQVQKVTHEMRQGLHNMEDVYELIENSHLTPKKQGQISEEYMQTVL
Outline: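 TSHR-HEK293 cells in agonist mode, 30 min room-temperature step, then cAMP measured by competitive HTRF (cAMP-d2 with anti-cAMP cryptate) after 1 h at room temperature. Tested at 15 concentrations in triplicate.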

[8] = qHTS assay to identify small molecule agonists of the hypoxia (HIF-1) signaling pathway - cell viability counter screen (AID 1224844; calls by dose curve; note: nearly all actives have a fitted effect of over 50% in size)
Outline: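 Multiplexed with the HRE beta-lactamase assay, this viability read used CellTiter-Glo luminescence (30 min, RT) on HRE-bla ME-180 cells treated 17 hrs with compounds in 0.5% dialyzed FBS medium.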

[9] = qHTS assay to identify small molecule antagonists of the estrogen related receptor signaling pathway with the pleiotropic PPARgamma coactivator (PGC) from Tox21 10K library (AID 1224841; call rule not given here; note: series mostly up to about 92 µM; actives are mostly falling curves and most rising ones were filed inactive; nearly all actives have a fitted effect of over 50% in size)
Outline: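 Each well held 2,000 PGC/ERR cells, pre-incubated six hours (37 C, 5% CO2). Test substances in DMSO were added by pin tool and left for 18 h at 37 C before luciferase detection by One-Glo.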

[10] = qHTS assay to identify small molecule agonists of the estrogen related receptor signaling pathway with the pleiotropic PPARgamma coactivator (PGC) from Tox21 10K library (AID 1224842); note: nearly all actives have a fitted effect of over 15% in size
Outline: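 PGC/ERR reporter cell line, 2,000 cells per well, incubated 6 h at 37 C before 23 nL compound in DMSO was added. After 18 h at 37 C, One-Glo luminescence read following 30 min at room temperature.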
% is set by controls: 0 for no effect and ±100 for the full control effect.

Nc1ccn([C@H]2CS[C@@H](CO)O2)c(=O)n1
inactive: Potency [1] | Potency [2] | Potency [3] | Potency [4] | Potency [5] | Potency [6] | Potency [7] | Potency [8]

O=C(O)CCC(=O)OC[C@@H](NC(=O)C(Cl)Cl)[C@H](O)c1ccc([N+](=O)[O-])cc1
inactive: Potency [1] | Potency [2] | Potency [3] | Potency [4] | Potency [5] | Potency [6] | Potency [8]

CC(C)(C)C(O)/C=C/c1ccc2c(c1)OCO2 (centres undefined)
inactive: Potency [2] | Potency [3] | Potency [4] | Potency [6] | Potency [7] | Potency [8]
active: Potency [1] 24.5 µM

CCCCCCCCCCCCCCN(C)C
inactive: activity change, negative = inhibition [1] -3.07% [at 23.6 µM] | viability change, negative = cytotoxic [2] 5.26% [at 19 µM] | activity change, negative = cytotoxicity [3] -1.86% [at 19 µM] | activity, negative = inhibition [4] 21.5% [at 19 µM] | activation [5] -0.414% [at 19 µM] | viability change, negative = cytotoxic [6] -1.6% [at 19 µM] | activation [7] 2.75% [at 19 µM] | activity change, negative = cytotoxicity [8] -7.12% [at 15.8 µM]

O=C(O)/C=C/c1ccc(O)c(O)c1
inactive: Potency [1] | Potency [2] | Potency [3] | Potency [4] | Potency [5] | Potency [6] | Potency [7] | Potency [8]

NC(=O)CCCCC(N)=O
inactive: Potency [1] | Potency [2] | Potency [3] | Potency [4] | Potency [5] | Potency [6] | Potency [7] | Potency [8]

CC(C)COC(=O)c1ccc(O)cc1
active: Potency [1] 44.7 µM
inactive: Potency [2] | Potency [3] | Potency [4] | Potency [6] | Potency [8]

O=C(C(=O)c1ccco1)c1ccco1
inactive: Potency [1] | Potency [2] | Potency [3] | Potency [4] | Potency [5] | Potency [6] | Potency [8]

Cc1ccc(Cl)cc1N
inactive: Potency [1] | Potency [2] | Potency [3] | Potency [4] | Potency [5] | Potency [6] | Potency [7] | Potency [8]

CCOC(=O)N1CCC(Nc2ccc(Cl)cc2N)CC1
inactive: Potency [1] | Potency [2] | Potency [3] | Potency [4] | Potency [5] | Potency [6] | Potency [7] | Potency [8]

CC(O)Cn1cnc2c1c(=O)n(C)c(=O)n2C (centres undefined)
inactive: Potency [1] | Potency [2] | Potency [3] | Potency [4] | Potency [6] | Potency [9] | Potency [10]

COc1ccc(N)c([N+](=O)[O-])c1
inactive: Potency [1] | Potency [2] | Potency [3] | Potency [4] | Potency [5] | Potency [6] | Potency [7] | Potency [8]

COC(OC)OC
inactive: Potency [1] | Potency [2] | Potency [3] | Potency [4] | Potency [5] | Potency [6] | Potency [7] | Potency [8]

Cc1ccc(NC(=O)N(C)C)cc1NC(=O)N(C)C
inactive: Potency [1] | Potency [2] | Potency [3] | Potency [4] | Potency [5] | Potency [6] | Potency [7] | Potency [8]

Cc1ccc2c(c1)CCCN2
inactive: Potency [1] | Potency [2] | Potency [3] | Potency [4] | Potency [6] | Potency [7] | Potency [8]

FC(F)(F)C(F)(F)C(F)(F)C(F)(F)CCI
inactive: Potency [1] | Potency [2] | Potency [3] | Potency [4] | Potency [5] | Potency [6] | Potency [7] | Potency [8]

Cc1ccccc1S(N)(=O)=O
inactive: Potency [1] | Potency [2] | Potency [3] | Potency [4] | Potency [5] | Potency [6] | Potency [7] | Potency [8]
